Source: PubChem (several laboratories)
NadD inh: blocks S. aureus nicotinate mononucleotide adenylyltransferase; purified NadD enzyme, colorimetric absorbance read-out; inhibition, % at 20 µM; 360,000 compounds, 0.78% hits; in the data active means inhibition above about 26%
bovine MsrA act: activates bovine MsrA enzyme; purified bovine MsrA, absorbance read-out; activation, % at 10.6 µM; 360,000 compounds, 0.3% hits; in the data active means activation above about 7.5%;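 further: 0% = vehicle and 100% = reference activator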
MsrA inhibitor: inhibits bovine methionine sulfoxide reductase A. purified bovine MsrA, absorbance read-out. inhibition, % at 15.5 µM. 360,000 compounds, 0.75% hits; in the data active means inhibition above about 4.5%;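 further: 0% = vehicle wells with enzyme and 100% = reference inhibitor wells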
Pemphigus Ab inh: human desmoglein-3 autoantibody binding inhibition | P32926 | DSG3-coupled beads, scFv-anti-DSG3-GFP binding, flow cytometry; active compounds read low | binding (percent of control), % at 10 µM | 310,000 compounds, 0.48% hits;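 active means binding more than 3 SD below its plate's average and above zero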;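 further: hits lower antibody fragment binding to DSG3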
DAGLB inhibitor: diacylglycerol lipase beta (human) inhibition; Q8NCG7; HEK293T DAGLB membrane lysate, EnzChek fluorogenic substrate; inhibition, % at 5.17 µM; 340,000 compounds, 0.059% hits; AID 504411; in the data active means inhibition above about 34%;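 further: 0% = enzyme with vehicle and 100% = wells lacking enzyme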
Target sequence (Q8NCG7 whole entry, looked up): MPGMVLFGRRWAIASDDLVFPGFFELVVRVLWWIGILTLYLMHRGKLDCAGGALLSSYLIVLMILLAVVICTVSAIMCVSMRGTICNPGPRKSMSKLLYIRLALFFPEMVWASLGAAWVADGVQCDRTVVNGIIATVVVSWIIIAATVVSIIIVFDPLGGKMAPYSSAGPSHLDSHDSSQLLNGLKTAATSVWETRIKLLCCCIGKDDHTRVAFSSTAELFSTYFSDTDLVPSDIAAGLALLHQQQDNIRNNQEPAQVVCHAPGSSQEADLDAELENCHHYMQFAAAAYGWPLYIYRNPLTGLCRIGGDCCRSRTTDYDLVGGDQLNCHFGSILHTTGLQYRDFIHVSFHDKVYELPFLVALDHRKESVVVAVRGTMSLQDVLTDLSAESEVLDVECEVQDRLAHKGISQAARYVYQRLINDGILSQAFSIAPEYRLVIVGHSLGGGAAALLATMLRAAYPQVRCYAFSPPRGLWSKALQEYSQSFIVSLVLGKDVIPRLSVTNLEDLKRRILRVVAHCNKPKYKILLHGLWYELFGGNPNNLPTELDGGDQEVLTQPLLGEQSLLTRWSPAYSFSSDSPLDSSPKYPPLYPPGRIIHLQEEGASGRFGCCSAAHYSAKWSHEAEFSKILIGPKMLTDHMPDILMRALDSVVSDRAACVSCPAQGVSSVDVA
rCAG binder: r(CAG) repeat RNA binding; TO-PRO-1 dye displacement fluorescence; inhibition, % at 3 µM; 370,000 compounds, 1.3% hits; AID 651821;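 active means inhibition above the plate cutoff, the mean of all test compounds on that plate plus 3 SD, cut at about 35% in these data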;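 further: 0% = DMSO alone and 100% = 100 µM mitoxantrone as full dye displacement; higher means more dye released from RNA so lower well fluorescence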
* hit, by the source's call. A selection: hits, their analogues and other compounds. The true share with any hit is near 3.2%.

How did Cc1ccc(C(=O)O)cc1NC(=S)NC(=O)Cc1ccccc1 do in these assays?
NadD inh: -11; bovine MsrA act: -14; MsrA inhibitor: 1; Pemphigus Ab inh: 98; DAGLB inhibitor: -3; rCAG binder: 4

Results for CC(=O)NC(C)(c1ccccc1)c1nc(/C=C/c2ccccc2)cs1 (stereo not drawn) ?
NadD inh: -2; bovine MsrA act: -6; MsrA inhibitor: 1; rCAG binder: 3

What do the screens show for `CCOC(=O)C1CCN(c2nc(N)c3c(N)nc(SCC(=O)O)cc3c2C#N)CC1`?
NadD inh: 12; bovine MsrA act: 2; MsrA inhibitor: 2; Pemphigus Ab inh: 101; DAGLB inhibitor: -9; rCAG binder: 35*

Results for COC(=O)N1C[C@H](OCc2ccc3c(c2)OCO3)[C@H]2C[C@@H]1c1ccccc1O2 ?
MsrA inhibitor: 0; rCAG binder: 1

Results for CC(C)COc1ccc(C(=O)N2C(=O)c3ccc(N)cc3C2=O)cc1 ?
NadD inh: 14; bovine MsrA act: 0; MsrA inhibitor: 1; Pemphigus Ab inh: 39*; DAGLB inhibitor: 0; rCAG binder: 9

What do the screens show for `COCCOC(=O)c1c(C)oc2ccc(NS(=O)(=O)c3cccs3)cc12`?
NadD inh: -6; bovine MsrA act: -4; MsrA inhibitor: 0; Pemphigus Ab inh: 107; DAGLB inhibitor: -1; rCAG binder: 6

How did CCOC1=C2[C@@H](CN(S(=O)(=O)c3ccc(C)cc3)[C@H]2c2ccccc2)[C@H]2C(=O)N(Cc3ccccc3)C(=O)[C@H]2C1 do in these assays?
NadD inh: 12; bovine MsrA act: -8; MsrA inhibitor: -1; rCAG binder: 8

How did Cc1ccc(C(=O)N/C(=C\c2cccs2)c2nc3ccccc3[nH]2)cc1 do in these assays?
NadD inh: 5; bovine MsrA act: -9; MsrA inhibitor: 4.6*; Pemphigus Ab inh: 102; DAGLB inhibitor: 0; rCAG binder: 4

What do the screens show for `O=C(N/N=C/c1ccco1)c1cc(-c2ccccc2)nc2ccccc12`?
NadD inh: 4; bovine MsrA act: -5; MsrA inhibitor: 1; Pemphigus Ab inh: 99; DAGLB inhibitor: -2; rCAG binder: 7

Results for Nc1nc2cc(S(=O)(=O)NC3=NCCCCC3)ccc2s1 ?
NadD inh: 1; bovine MsrA act: -3; MsrA inhibitor: 1; Pemphigus Ab inh: 97; DAGLB inhibitor: -2; rCAG binder: 7

What do the screens show for `Cc1ccc(N=Nc2c(N)[nH]n3c(=O)cc(-c4ccccc4)nc23)cc1`?
NadD inh: 55*; bovine MsrA act: -5; MsrA inhibitor: 1; Pemphigus Ab inh: 93; DAGLB inhibitor: 6; rCAG binder: 11

What do the screens show for `Cc1ccccc1-n1nc2c(c1NC(=O)c1ccc(Br)o1)CSC2`?
NadD inh: 50*; bovine MsrA act: -11; Pemphigus Ab inh: 87*; DAGLB inhibitor: 6

Results for CCCCCCNC(=O)C1CSCCS(=O)(=O)N1Cc1ccc(OC)cc1 (stereo not drawn) ?
rCAG binder: 0

How did O=C(CP(=O)(c1ccccc1)c1ccccc1)N/N=C/c1cc(Br)cc(Br)c1O do in these assays?
NadD inh: 44*; bovine MsrA act: -1; MsrA inhibitor: -1; DAGLB inhibitor: 2; rCAG binder: 4

Results for COc1ccc(Cl)cc1N(CC(=O)N1CCC(C)CC1)S(C)(=O)=O ?
NadD inh: -5; bovine MsrA act: -7; MsrA inhibitor: -1; Pemphigus Ab inh: 81*; DAGLB inhibitor: -2; rCAG binder: -4

Results for C=CCN1N=C(/C=C/c2ccc(C)cc2)CCC1=O ?
NadD inh: -4; bovine MsrA act: -9; MsrA inhibitor: 4.6*; Pemphigus Ab inh: 104; DAGLB inhibitor: -5; rCAG binder: -4

What do the screens show for `CC(=O)Nc1ccc(N2CCOCC2)c([N+](=O)[O-])c1`?
NadD inh: 0; bovine MsrA act: -2; MsrA inhibitor: 0; Pemphigus Ab inh: 103; DAGLB inhibitor: 1; rCAG binder: -1

Results for CNC(=O)[C@@H](NC(=O)[C@H](CC(C)C)[C@H](O)C(=O)NO)C(C)(C)C ?
rCAG binder: 1

How did Fc1ccc(CSc2ncnc3c2oc2ccccc23)cc1 do in these assays?
NadD inh: 0; bovine MsrA act: -8; MsrA inhibitor: 0; Pemphigus Ab inh: 69*; DAGLB inhibitor: -11; rCAG binder: 5

Results for N=C1/C(=C/c2ccc(-c3cccc(C(=O)O)c3)o2)C(=O)N=C2SC=C(c3ccccc3)N12 ?
NadD inh: 61*; bovine MsrA act: -3; MsrA inhibitor: 2; Pemphigus Ab inh: 56; DAGLB inhibitor: 15; rCAG binder: 81*

How did CCCCNC(=O)Nc1nc2ccc(CC)cc2s1 do in these assays?
NadD inh: -2; bovine MsrA act: 0; MsrA inhibitor: 0; Pemphigus Ab inh: 107*; DAGLB inhibitor: -6; rCAG binder: 6

How did O=C(CSc1nnc(-c2c[nH]c3ccccc23)n1C1CC1)NC1CCS(=O)(=O)C1 (stereo not drawn) do in these assays?
NadD inh: 1; bovine MsrA act: 0; MsrA inhibitor: 0; Pemphigus Ab inh: 100; DAGLB inhibitor: 1; rCAG binder: 3

Results for CCOC(=O)N1CCC2(O)CCCCC2C1c1ccc(F)cc1 (stereo not drawn) ?
NadD inh: -7; bovine MsrA act: -1; MsrA inhibitor: 0; Pemphigus Ab inh: 86*; DAGLB inhibitor: 0; rCAG binder: -8

Results for COc1ccc2c(c1)C1C=CCC1C(c1cc3c(cc1Br)OCO3)N2 (stereo not drawn) ?
NadD inh: 44*; bovine MsrA act: -2; MsrA inhibitor: 2; Pemphigus Ab inh: 96; DAGLB inhibitor: 9; rCAG binder: 12

How did CN(C1=NS(=O)(=O)N=C(N(C)c2ccccc2)O1)c1ccccc1 do in these assays?
NadD inh: 3; bovine MsrA act: -4; MsrA inhibitor: 1; Pemphigus Ab inh: 110; DAGLB inhibitor: -2; rCAG binder: 3

How did O=C(COc1ccc2ccccc2c1)Nc1ccc(Cc2ccncc2)cc1 do in these assays?
NadD inh: 6; bovine MsrA act: -8; MsrA inhibitor: 3; Pemphigus Ab inh: 37*; DAGLB inhibitor: -6; rCAG binder: -2

Results for O=S(=O)(NCc1ccccc1)c1ccc(S(=O)(=O)N(Cc2cccs2)CC2CCCO2)cc1 (stereo not drawn) ?
NadD inh: 0; bovine MsrA act: -10; MsrA inhibitor: -1; Pemphigus Ab inh: 90*; DAGLB inhibitor: -3; rCAG binder: 7

Results for COc1ccc(Cc2nnc(NS(=O)(=O)c3ccc(NC(C)=O)cc3)s2)cc1 ?
NadD inh: -1; bovine MsrA act: -2; MsrA inhibitor: 0; DAGLB inhibitor: -1; rCAG binder: 14

Results for Cc1c(O)ccc(/C=N/Nc2nc(-c3cccnc3)nc3ccccc23)c1O ?
NadD inh: 36*; bovine MsrA act: -9; MsrA inhibitor: 1; Pemphigus Ab inh: 94; DAGLB inhibitor: 2; rCAG binder: 31

What do the screens show for `C=CCN(CC#CC1=CCCCC1)CC1CC1`?
rCAG binder: -1
